For experiment [1], the target named is Transcription factor E2F1 (Homo sapiens) (UniProt Q01094). Nature of the experiment: ATG_E2F_CIS: Attagene CIS-FACTORIAL HepG2 Assay for human E2F Transcription Factor 1 (AID 2282935). Conditions: HepG2 Attagene cis-reporter, E2F reporter RNA transcripts; actives raise or lower the signal. The gist of the method: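 Measures reporter transcript levels via RT-PCR with capillary electrophoresis detection in HepG2 cells harboring cis-regulated reporter units; 24 h post-dose; bidirectional curve fitting with DMSO as baseline.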

Experiment [2] is described as follows: ATG_E_Box_CIS: Attagene CIS-FACTORIAL HepG2 Assay for human Enhancer Box (E-box) (AID 2282936). Conditions: HepG2 E-box cis-reporter transcription, actives raise or lower the signal. The method, boiled down: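 First, HepG2 cells receive multiple cis-regulated reporter constructs by transient transfection. Next, chemicals are applied for 24 h. Finally, reporter mRNA is quantified via RT-PCR and capillary electrophoresis, with DMSO as baseline.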

A short description of experiment [3]: ATG_M_61_CIS: Attagene CIS-FACTORIAL HepG2 Assay for M61 Transcription Factor (Internal Marker) (AID 2282937). The settings on record: HepG2 Attagene CIS-FACTORIAL M61 internal marker reporter; actives raise or lower the signal. The method, boiled down: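 Using transiently transfected HepG2 liver cells, reporter transcript levels were assessed 24 h post-dosing by RT-PCR and capillary electrophoresis. Changes in either direction were fitted relative to DMSO controls.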

A short description of experiment [4]: ATG_EGR_CIS: Attagene CIS-FACTORIAL HepG2 Assay for human Early Growth Response 1 (EGR1) (AID 2282938). The settings on record: HepG2 Attagene CIS-FACTORIAL EGR reporter mRNA; actives raise or lower the signal. The gist of the method: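 Fluorescent capillary-electrophoresis signal of reporter cDNA fragments serves as read-out. HepG2 cells bear transiently transfected cis-promoter reporter units and are exposed 24 h; gain- or loss-of-signal is fitted against DMSO.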

The nature of experiment [5]: ATG_M_19_CIS: Attagene CIS-FACTORIAL HepG2 Assay for M19 Transcription Factor (Internal Marker) (AID 2282939). The settings on record: HepG2 Attagene CIS-FACTORIAL M19 internal marker reporter; actives raise or lower the signal. The method, boiled down: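 Readout: fluorescent reporter-transcript fragments by capillary electrophoresis after RT-PCR. Human HepG2 liver cells carried transfected MRTU constructs reporting endogenous transcription-factor activity; exposure 24 h. Gain or loss of signal fitted relative to DMSO.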

A short description of experiment [6]: ATG_ERE_CIS: Attagene CIS-FACTORIAL HepG2 Assay for Estrogen Response Element (ERE) (AID 2282940). Conditions: HepG2 ERE cis-reporter, Attagene RNA transcript; actives raise or lower the signal. The gist of the method: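 Readout: reporter mRNA induction by RT-PCR, FAM-labelled primer extension, HpaI digestion and capillary electrophoresis, 24 h after dosing transfected HepG2 cells. Endogenous transcription factors act on cis-element-regulated reporters. Gain or loss fitted against DMSO.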

Experiment [7] is described as follows: ATG_Ets_CIS: Attagene CIS-FACTORIAL HepG2 Assay for human Erythroblast Transformation Specific (ETS) (AID 2282941). The settings on record: HepG2 ETS cis-reporter transcription, actives raise or lower the signal. The method, boiled down: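 After transient cis-reporter transfection, HepG2 cells receive test chemical for 24 h. Reporter mRNA levels, measured by RT-PCR and capillary electrophoresis fluorescence, are analysed bidirectionally relative to the DMSO baseline.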

The target in experiment [8] is Hepatocyte nuclear factor 3-beta (Homo sapiens) (UniProt Q9Y261). Nature of the experiment: ATG_FoxA2_CIS: Attagene CIS-FACTORIAL HepG2 Assay for human Forkhead box A2 (FOXA2) (AID 2282942). Conditions: HepG2 cis-reporter transcription factor activity, 24 h; actives raise or lower the signal. The gist of the method: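 Fluorescence signal of reporter cDNA fragments, separated by capillary electrophoresis, reflects endogenous transcription factor activity in transfected HepG2 after 24 h. Both increases and decreases fitted against DMSO.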

Experiment [9] can be described thus: ATG_FoxO_CIS: Attagene CIS-FACTORIAL HepG2 Assay for human Forkhead box O (FoxO) (AID 2282943). Conditions: HepG2 Attagene cis-reporter, FoxO element, mRNA; actives raise or lower the signal. The gist of the method:
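HepG2 cells transiently transfected with cis-element-driven reporter units report endogenous FoxO activity. After 24 h chemical exposure, reporter mRNA quantified by RT-PCR, fluorescent labeling, HpaI digestion and capillary electrophoresis; bidirectional fit versus DMSO.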

Experiment [10] in a line: ATG_GLI_CIS: Attagene CIS-FACTORIAL HepG2 Assay for human Zinc Finger Protein GLI1 (AID 2282945). Conditions: HepG2, Attagene cis-factorial reporter mRNA, GLI element; actives raise or lower the signal. The gist of the method:
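Transiently transfected HepG2 cells report endogenous transcription factor activity via cis-element-driven reporter units. After 24 h compound exposure, reporter mRNA was measured by RT-PCR with capillary electrophoresis; bidirectional fitting against DMSO baseline.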

Experiment [11] addresses Bile acid receptor (Homo sapiens) (UniProt Q96RI1). Briefly: ATG_IR1_CIS: Attagene CIS-FACTORIAL HepG2 Assay for human Nuclear Receptor Subfamily 1 Group H Member 4 (NR1H4), IR1 submotif (AID 2282946). Conditions: IR1 reporter transcription, actives raise or lower the signal. The gist of the method:
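HepG2 cells transiently transfected with multiple cis-promoter-driven reporter units to measure endogenous transcription factor activity; 24 h exposure. Reporter mRNA read by RT-PCR, FAM labelling, HpaI digestion and capillary electrophoresis. Bidirectional fit versus DMSO.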

A short description of experiment [12]: ATG_ISRE_CIS: Attagene CIS-FACTORIAL HepG2 Assay for human Interferon Regulatory Factor 1 (IRF1) binding to an Interferon-Stimulated Response Element (ISRE) (AID 2282948). Conditions: HepG2 ISRE cis-reporter (Attagene), mRNA transcription readout; actives raise or lower the signal. The gist of the method: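 Quantitation relies on labelled RT-PCR fragments separated by capillary electrophoresis. Human HepG2 cells bearing cis-promoter reporter constructs were treated 24 h; DMSO served as baseline for bidirectional fitting.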

The nature of experiment [13]: ATG_M_32_CIS: Attagene CIS-FACTORIAL HepG2 Assay for M32 Transcription Factor (Internal Marker) (AID 2282949).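 Note: background control marker of the multiplexed CIS panel rather than a real target.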 Conditions: HepG2 Attagene cis-factorial M32 reporter, mRNA; actives raise or lower the signal. The method, boiled down: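 Internal background marker read-out: RT-PCR/capillary electrophoresis fluorescence of reporter transcripts from transiently transfected HepG2 cells after 24 h chemical exposure. Activity fitted bidirectionally relative to DMSO negative control.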

Experiment [14] can be described thus: ATG_M_06_CIS: Attagene CIS-FACTORIAL HepG2 Assay for M06 Transcription Factor (Internal Marker) (AID 2282950). The settings on record: HepG2 Attagene CIS-FACTORIAL M06 internal marker reporter; actives raise or lower the signal. The method, boiled down:
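Terse: HepG2, transient MRTU transfection (FuGene 6), 24 h dosing; total RNA, oligo(dT) RT, PCR, FAM label, HpaI cut, capillary electrophoresis; bidirectional fit vs DMSO baseline; background-control endpoint.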

Experiment [15] concerns the target Hypoxia-inducible factor 1-alpha (Homo sapiens) (UniProt Q16665). Nature of the experiment: ATG_HIF1a_CIS: Attagene CIS-FACTORIAL HepG2 Assay for human Hypoxia Inducible Factor 1 (HIF1A) (AID 2282951). Conditions: HepG2 Attagene cis-factorial HIF1a reporter transcription; actives raise or lower the signal. The method, boiled down: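 Endogenous-TF cis reporter readout, human HepG2 cells, 24 h incubation; mRNA detected via RT-PCR and capillary electrophoresis fluorescence; DMSO-normalised bidirectional fitting.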

Experiment [16] addresses Heat shock factor protein 1 (Homo sapiens) (UniProt Q00613). Nature of the experiment: ATG_HSE_CIS: Attagene CIS-FACTORIAL HepG2 Assay for human Heat Shock Transcription Factor 1 (HSE) (AID 2282953). Conditions: HepG2 HSE cis-reporter, Attagene RNA transcription; actives raise or lower the signal. The method, boiled down:
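Read-out: fluorescence of reporter-specific RT-PCR fragments separated by capillary electrophoresis. HepG2 carrying transfected cis-element reporter units; 24 h dosing; activity fitted in both directions relative to DMSO baseline.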

Experiment [17] is described as follows: ATG_MRE_CIS: Attagene CIS-FACTORIAL HepG2 Assay for human Metal Responsive Element (MRE) (AID 2282954). The settings on record: HepG2 MRE cis-reporter transcription, Attagene multiplex; actives raise or lower the signal. The method, boiled down: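 Fluorescent reporter fragments separated by capillary electrophoresis give mRNA induction for the MRE unit after 24 h treatment of transfected HepG2 cells. Endogenous transcription-factor activity is read; DMSO serves as negative control and baseline.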

The nature of experiment [18]: ATG_GRE_CIS: Attagene CIS-FACTORIAL HepG2 Assay for human Glucocorticoid Response Elements (GRE) (AID 2282947). Conditions: HepG2 GRE cis-reporter, Attagene multiplex mRNA; actives raise or lower the signal. The method, boiled down: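 Endogenous transcription factor activity is read through cis-element reporter constructs transiently transfected into HepG2 cells. After 24 h treatment, labelled RT-PCR products are resolved by capillary electrophoresis; DMSO sets baseline for bidirectional curve fitting.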

The target in experiment [19] is Hepatocyte nuclear factor 6 (Homo sapiens) (UniProt Q9UBC0). Briefly: ATG_HNF6_CIS: Attagene CIS-FACTORIAL HepG2 Assay for human Hepatocyte Nuclear Factor 6 (HNF6) (AID 2282952). Conditions: HepG2 Attagene cis-factorial HNF6 reporter transcription; actives raise or lower the signal. The method, boiled down:
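Transiently transfected HepG2 cells expressing cis-regulated reporter transcription units were exposed to chemical for 24 h in a 24-well format. Reporter transcript abundance was determined by fluorescence capillary electrophoresis.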

Values joined by “and” are separate entries in the source; they are usually repeats but may differ in a detail not shown here. Equal entries are not always repeated. The source holds several records for some structures; these can differ, active in one and inactive in another. Active and inactive are the calls of the source. Rule for the calls: active = hit-call score of the fitted dose curve at least 0.9, where 1 is the maximum; inactive = score below 0.9.

Here are results for six molecules from PubChem BioAssay (EPA / NIEHS).

Hepatocyte nuclear factor 3-beta (Homo sapiens), sequence (Q9Y261 whole entry, looked up, the tested form may be a part): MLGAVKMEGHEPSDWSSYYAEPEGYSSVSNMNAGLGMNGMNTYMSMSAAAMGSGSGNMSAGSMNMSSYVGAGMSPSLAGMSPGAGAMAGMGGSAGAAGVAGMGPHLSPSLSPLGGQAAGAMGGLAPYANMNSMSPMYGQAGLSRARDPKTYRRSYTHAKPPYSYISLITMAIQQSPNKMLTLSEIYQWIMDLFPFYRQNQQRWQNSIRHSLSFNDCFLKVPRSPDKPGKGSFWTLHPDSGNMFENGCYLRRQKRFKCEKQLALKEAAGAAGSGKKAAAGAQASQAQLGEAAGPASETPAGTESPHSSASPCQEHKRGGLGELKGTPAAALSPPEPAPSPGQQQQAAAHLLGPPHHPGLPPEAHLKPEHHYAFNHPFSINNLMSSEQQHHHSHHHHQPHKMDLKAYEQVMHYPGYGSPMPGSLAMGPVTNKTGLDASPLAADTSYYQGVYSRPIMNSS
Bile acid receptor (Homo sapiens), sequence (Q96RI1 whole entry, looked up): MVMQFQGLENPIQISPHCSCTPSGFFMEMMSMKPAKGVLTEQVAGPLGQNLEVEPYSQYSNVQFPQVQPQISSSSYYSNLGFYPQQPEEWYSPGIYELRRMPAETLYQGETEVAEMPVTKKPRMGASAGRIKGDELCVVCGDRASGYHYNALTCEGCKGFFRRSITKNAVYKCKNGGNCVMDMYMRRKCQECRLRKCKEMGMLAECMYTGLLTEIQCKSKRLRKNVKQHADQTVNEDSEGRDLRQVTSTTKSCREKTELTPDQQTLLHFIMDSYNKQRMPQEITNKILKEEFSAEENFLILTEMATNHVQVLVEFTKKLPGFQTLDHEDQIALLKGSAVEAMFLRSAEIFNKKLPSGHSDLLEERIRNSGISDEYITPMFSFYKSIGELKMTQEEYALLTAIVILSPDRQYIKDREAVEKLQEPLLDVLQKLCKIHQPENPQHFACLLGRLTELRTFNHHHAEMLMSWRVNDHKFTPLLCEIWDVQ
Hypoxia-inducible factor 1-alpha (Homo sapiens), sequence (Q16665 whole entry, looked up): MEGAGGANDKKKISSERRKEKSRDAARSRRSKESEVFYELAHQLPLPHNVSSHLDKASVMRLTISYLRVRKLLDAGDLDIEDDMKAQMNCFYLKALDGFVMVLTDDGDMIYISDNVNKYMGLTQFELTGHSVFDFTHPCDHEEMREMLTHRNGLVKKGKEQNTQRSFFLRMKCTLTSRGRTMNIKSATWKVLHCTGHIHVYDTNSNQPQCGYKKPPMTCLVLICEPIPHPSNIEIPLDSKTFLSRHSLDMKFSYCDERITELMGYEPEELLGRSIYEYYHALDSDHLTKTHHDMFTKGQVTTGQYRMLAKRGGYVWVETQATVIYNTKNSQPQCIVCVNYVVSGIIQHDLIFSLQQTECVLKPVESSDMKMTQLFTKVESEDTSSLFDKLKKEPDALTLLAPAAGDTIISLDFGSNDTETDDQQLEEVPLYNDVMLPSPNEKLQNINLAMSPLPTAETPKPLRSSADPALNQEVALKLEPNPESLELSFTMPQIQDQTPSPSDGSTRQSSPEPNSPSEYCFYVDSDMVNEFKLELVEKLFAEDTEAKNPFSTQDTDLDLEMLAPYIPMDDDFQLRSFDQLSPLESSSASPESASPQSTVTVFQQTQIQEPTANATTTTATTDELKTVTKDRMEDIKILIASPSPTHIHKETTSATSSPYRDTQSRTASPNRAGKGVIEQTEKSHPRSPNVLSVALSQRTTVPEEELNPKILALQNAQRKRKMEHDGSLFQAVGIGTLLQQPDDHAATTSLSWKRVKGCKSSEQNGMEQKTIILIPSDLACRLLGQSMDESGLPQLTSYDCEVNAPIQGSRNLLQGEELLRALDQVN
Heat shock factor protein 1 (Homo sapiens), sequence (Q00613 whole entry, looked up, the tested form may be a part): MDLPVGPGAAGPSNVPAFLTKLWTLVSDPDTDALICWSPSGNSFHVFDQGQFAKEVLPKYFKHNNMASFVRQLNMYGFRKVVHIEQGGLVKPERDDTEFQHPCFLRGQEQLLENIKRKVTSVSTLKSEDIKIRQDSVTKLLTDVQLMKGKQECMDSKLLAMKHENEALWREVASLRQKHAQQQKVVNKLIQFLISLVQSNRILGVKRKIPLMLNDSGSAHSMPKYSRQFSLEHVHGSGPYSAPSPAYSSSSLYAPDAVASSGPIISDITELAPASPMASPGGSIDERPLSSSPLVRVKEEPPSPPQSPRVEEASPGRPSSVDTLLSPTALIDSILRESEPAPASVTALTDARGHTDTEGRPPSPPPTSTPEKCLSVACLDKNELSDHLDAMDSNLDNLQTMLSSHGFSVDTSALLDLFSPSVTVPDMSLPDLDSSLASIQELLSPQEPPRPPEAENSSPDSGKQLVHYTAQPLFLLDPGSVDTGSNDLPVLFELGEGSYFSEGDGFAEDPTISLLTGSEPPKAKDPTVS
Hepatocyte nuclear factor 6 (Homo sapiens), sequence (Q9UBC0 whole entry, looked up): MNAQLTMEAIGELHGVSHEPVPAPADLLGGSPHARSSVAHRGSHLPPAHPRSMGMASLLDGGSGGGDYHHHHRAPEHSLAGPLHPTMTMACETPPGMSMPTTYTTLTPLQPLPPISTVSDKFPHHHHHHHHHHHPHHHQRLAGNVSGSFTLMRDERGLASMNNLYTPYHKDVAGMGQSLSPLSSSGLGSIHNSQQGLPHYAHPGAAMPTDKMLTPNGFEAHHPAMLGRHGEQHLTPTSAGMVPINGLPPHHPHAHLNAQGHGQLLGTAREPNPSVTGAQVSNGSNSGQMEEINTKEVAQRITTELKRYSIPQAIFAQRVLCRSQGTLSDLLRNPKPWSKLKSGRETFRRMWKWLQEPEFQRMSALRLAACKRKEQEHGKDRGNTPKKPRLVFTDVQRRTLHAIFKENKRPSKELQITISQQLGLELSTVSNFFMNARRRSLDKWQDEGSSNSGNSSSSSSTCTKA
Transcription factor E2F1 (Homo sapiens), sequence (Q01094 whole entry, looked up): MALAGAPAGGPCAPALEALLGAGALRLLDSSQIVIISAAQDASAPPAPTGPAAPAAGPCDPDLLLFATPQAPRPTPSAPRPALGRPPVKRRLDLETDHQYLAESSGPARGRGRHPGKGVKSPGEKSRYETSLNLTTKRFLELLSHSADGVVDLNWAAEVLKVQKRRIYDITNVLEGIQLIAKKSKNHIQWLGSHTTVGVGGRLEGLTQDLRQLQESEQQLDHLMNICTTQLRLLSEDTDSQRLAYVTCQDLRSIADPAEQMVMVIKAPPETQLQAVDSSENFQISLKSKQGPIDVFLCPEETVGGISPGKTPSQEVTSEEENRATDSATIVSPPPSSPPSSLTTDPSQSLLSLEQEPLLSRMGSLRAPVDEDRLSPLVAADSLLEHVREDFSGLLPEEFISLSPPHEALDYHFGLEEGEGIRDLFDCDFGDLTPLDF

As a reminder, the AC50 is the concentration giving half of the maximal activity seen. Regarding `Cc1oc(-c2ccccc2)nc1CCOc1ccc(C[C@H](Nc2ccccc2C(=O)c2ccccc2)C(=O)O)cc1`, the outcome in experiment [1], in [2], in experiment [3], in experiment [5], in [7] and in [8] was inactive. Besides, the call in [9], in experiment [10], in experiment [12], in experiment [13] and in experiment [14] was inactive. Further, the AC50 in [4] was 17.1 µM (active); in [6], 0.000523 µM (active); in [11], 11 µM (active); in experiment [15], 17.6 µM (active); in experiment [16], 17.6 µM (active); in [17], 20.8 µM (active).
On to `CC(C)(C)c1cccc(C(C)(C)C)c1O`, for which the AC50 in [1] was 188 µM (active); in [7] it was 166 µM (active); in experiment [12] it was 162 µM (active); in experiment [15], 173 µM (active); in [17] it was 158 µM (active). Besides, the outcome in experiment [2], in experiment [3], in experiment [4], in [5], in [6] and in experiment [8] was inactive. Further, the molecule was called inactive in [9], in experiment [10], in experiment [11], in experiment [18], in [13] and in experiment [14]. Further, in experiment [16], the outcome was inactive.
On to `COCC(C)O` (stereo not given), for which the molecule was called inactive in [1], in experiment [2], in experiment [3], in experiment [4], in experiment [5] and in [6]. Further, the result in experiment [7], in experiment [8], in experiment [9], in experiment [10], in experiment [12] and in [13] was inactive. Further, the outcome in [14], in experiment [15], in experiment [19] and in experiment [17] was inactive.
Consider `CC(C)CCCCCCOC(=O)CCCCC(=O)OCCCCCCC(C)C`, for which the call in experiment [1], in [2], in [3], in [4], in experiment [5] and in experiment [6] was inactive. Further, the molecule was called inactive in experiment [7], in [8], in experiment [9], in experiment [10], in [11] and in [18]. The molecule was called inactive in experiment [12], in experiment [13], in experiment [14], in [15], in experiment [19] and in experiment [16]. Also, in experiment [17], the molecule was called inactive.
Consider `CCCCC[C@H](O)CC(=O)CCc1ccc(O)c(OC)c1`, for which the call in [1], in experiment [2], in [3], in experiment [4], in [5] and in [6] was inactive. Moreover, the molecule was called inactive in experiment [7], in experiment [8], in [9], in experiment [10], in experiment [18] and in [12]. For the same molecule, the molecule was called inactive in [13], in experiment [14], in experiment [15], in [19], in experiment [16] and in experiment [17]. The AC50 in experiment [11] was 149 µM (active).
Turning to `CC(C)(C)c1cc(C(C)(C)C)c(O)c(C(C)(C)C)c1`, the molecule was called inactive in experiment [1], in [2], in experiment [3], in experiment [4], in experiment [5] and in experiment [6]. Moreover, the molecule was classed as inactive in [7], in experiment [8], in experiment [9], in experiment [10], in experiment [18] and in experiment [12]. Also, the call in experiment [13], in [14], in [15], in [19] and in experiment [16] was inactive. The AC50 in [11] was 698 nM (active) and 2.29 µM (active); in experiment [12], 138 µM (active); in experiment [15], 100 µM (active); in [17] it was 100 µM (active) and 36.8 µM (active).
